aSyn 5UTR inh: MLPCN primary screen, SNCA 5' untranslated region; alpha-synuclein 5'UTR reporter, inhibitor activity; inhibition, % (tested at 7.5 µM); hit rate 0.82% among 300,000; in the data active = inhibition above about 60%; inconclusive = no clear call, values can overlap the other calls;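 note: H4 neuroglioblastoma cells stably carrying SNCA 5'UTR luciferase fusion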
Jurkat NFkB inh: lowers PMA/ionomycin-induced NF-kB signal in Jurkat cells. PMA/ionomycin-induced NF-kB luciferase reporter, luminescence. inhibition, % at 4 µM. hit rate 0.53% among 330,000. AID 435003; in the data active = inhibition above about 50%
Mdm2 MdmX PPI: human Mdm2/MdmX binding inhibition; O15151+Q00987; SaOS-2 split-luciferase Mdm2/MdmX complementation, luminescence; inhibition, % at 8 µM; hit rate 3% among 330,000; AID 485346;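 active = inhibition of at least 50% at 8 µM in the primary screen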
KLF5 inhibitor: inhibitors of KLF5 expression; AID 1700; inhibition, % at 5 µM; hit rate 0.23% among 290,000; DLD-1 KLF5 promoter-luciferase reporter, luminescence;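 active = inhibition above a per-plate limit of that plate's mean compound inhibition plus 3 SD, cut at about 60% in these data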;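 note: higher means less KLF5 promoter-driven luciferase light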
697 NFkB inh: inhibitors of the PMA/ionomycin-induced NF-kB reporter in 697 B cells | 697 B-cell NF-kB luciferase reporter, 16 h | inhibition, % at 4 µM | hit rate 0.33% among 330,000; in the data active = inhibition above about 35%
Gli-Sufu antag: antagonists of Gli-Sufu signaling. Sufu-KO-LIGHT fibroblasts, Gli luciferase reporter luminescence. inhibition, % at 5 µM. hit rate 0.74% among 340,000. AID 588413;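 active = inhibition above about 55%, limit read from the data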
Mdm2-MdmX conf: human Mdm2/MdmX binding inhibition, confirmed; shares compounds with Mdm2 MdmX PPI; inhibition, % at 8 µM; hit rate 55% among 10,000; luminescent assay; in the data active = inhibition above about 40%
Full FLuc ctr: inhibits full-length luciferase, flagging false Mdm2/MdmX hits | shares compounds with Mdm2 MdmX PPI | SaOS-2 full-length luciferase counterscreen, luminescence | inhibition, % at 8 µM | hit rate 77% among 6,200;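 active = mean inhibition at 8 µM reaching about 37%, which flags the compound as non-specific, limit read from the data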;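 note: p53-null SaOS-2 cells with luciferase driven by a doxycycline-inducible promoter; compound on cells about two nights before reading with doxycycline added after day one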
A number is an active result; - = inactive; ? = inconclusive; . = no result given. Shown are actives, neighbours in structure and some others; about 4.1% of the full set was active somewhere.

SMILES	aSyn 5UTR inh	Jurkat NFkB inh	Mdm2 MdmX PPI	KLF5 inhibitor	697 NFkB inh	Gli-Sufu antag	Mdm2-MdmX conf	others
COc1ccc(-c2nc(CN3CCN(c4cc(C)nc(C)c4)CC3)c(C)o2)c2ccccc12	68	-	97	-	-	-	48	Full FLuc ctr=-
CCn1c(=O)cc(OCC(=O)Nc2ccc3c(c2)OCCO3)c2ccccc21	-	-	-	-	-	-	.
COc1ccc(C(=O)/C=C/c2ccccc2)c(OC)c1	-	-	-	-	-	-	.
Cc1cc(-c2nnc(CCC(=O)NCc3ccc(OC(F)(F)F)cc3)o2)no1	-	-	-	-	-	-	.
COc1ccccc1NC(=O)c1cc(Sc2nncn2C)nc2ccccc12	-	-	-	-	-	-	.
Nc1ncnc(Oc2ccccc2F)c1[N+](=O)[O-]	-	-	-	-	-	-	.
CC(C)c1ccc(NC(=S)Nc2ccc(OC(F)(F)F)cc2)cc1	-	-	-	-	-	-	.
O=C(CCCc1ccccc1)N=C1SC2CS(=O)(=O)CC2N1c1ccccc1F (centres undefined)	-	-	-	-	-	-	.
COc1ccc(-c2csc(NC(=S)NC(=O)/C=C/c3ccco3)n2)cc1Br	90.7	-	85.0	-	-	-	65.2	Full FLuc ctr=59.1
O=c1cc(-c2ccco2)oc2c1ccc1ccccc12	-	-	-	-	-	-	.
COc1ccc(NC(=O)NNC(=O)c2ccc3ccccc3c2O)c(OC)c1	-	-	-	-	-	-	.
O=C(/C=C/c1cc([N+](=O)[O-])ccc1OC(F)F)Nc1cccc([N+](=O)[O-])c1	-	-	75	-	-	-	-
CCOC(=O)CCNCc1ccc(F)cc1	-	-	-	-	-	.	.
COc1ccc(-c2nn(-c3ccccc3)cc2/C=C2/SC(=S)N(Cc3ccco3)C2=O)c(C)c1	-	-	59	-	-	-	-
FC(F)(F)c1cccc(Cn2c3[n+](c4ccc(C(F)(F)F)cc42)CCCCC3)c1	-	-	-	-	-	-	.
N#CCC(=O)Nc1ccc(C(=O)N2CCN(c3ccccn3)CC2)cc1	-	-	-	-	-	-	.
CCOC(=O)c1c(CSCc2ccccc2)oc2ccc(O)c(CN(C)C)c12	-	-	54	-	-	-	47	Full FLuc ctr=65
CCCCn1c(CN2CCN(c3cccc(Cl)c3)CC2)nc2c1c(=O)[nH]c(=O)n2C	-	-	53.4	-	-	-	62.0	Full FLuc ctr=56.5
Cn1nc(C(=O)NCCCN2CCCCC2)c2c1-c1ccccc1S(=O)(=O)C2	-	-	-	-	-	-	.
C=CCc1c(NCCO)nc(C)[nH]c1=O	-	-	-	-	-	-	.
Cc1cc(-n2c(C)cc(C(=O)CCl)c2C)no1	119	-	79	-	-	-	67	Full FLuc ctr=87
CCCCCc1cc(=O)oc2c(C(CCN3CCCC(C)C3)c3ccc(N(C)C)cc3)c(OC)cc(OC)c12 (centres undefined)	-	-	96.2	.	-	-	-
CC(C)COCc1ccc(O)c2ncccc12	95.7	-	58.9	-	-	-	43.5	Full FLuc ctr=51.6
Cc1cccc(/C=N/NC(=O)c2cc(C3CC3)nc3ccccc23)n1	-	-	-	-	-	-	.
O=C(Nc1ccc2c(c1)OCO2)C(=O)c1c[nH]c2ccccc12	-	-	-	-	-	-	.
SMILES	aSyn 5UTR inh	Jurkat NFkB inh	Mdm2 MdmX PPI	KLF5 inhibitor	697 NFkB inh	Gli-Sufu antag	Mdm2-MdmX conf	others
CC12CCCC[C@@H]1CCC1C2CCC2(C)C1CC[C@@]2(O)CNCCO (some centres undefined)	-	-	-	-	-	-	.
Clc1ccc(-c2ccc(/C=N/Nc3nncc(-c4ccccc4)n3)o2)cc1	-	-	50	-	-	-	-
Cc1ccc(N2C(=O)c3ccccc3C2Nc2ccccc2F)nc1 (centres undefined)	-	-	-	-	-	-	.
CN(C)/C=C/c1c([N+](=O)[O-])c2ccc(O)cc2n1-c1ccccc1	-	-	61.4	-	-	-	67.9	Full FLuc ctr=53.6
CCCNC(=O)c1ccc2c(=O)c(O)c(-c3ccc(C)cc3)[nH]c2c1	69	-	58	.	-	-	51	Full FLuc ctr=48
Cc1cc(C)n(-c2nc(SCCN(C)C)c3c4c(sc3n2)CCCC4)n1	-	-	92.2	-	-	-	60.3	Full FLuc ctr=71.9
COc1ccc(C(=O)Nc2ccc3cn[nH]c3c2)c(OC)c1	-	-	-	-	-	-	.
CC1CCC(C(C)C)C(OC(=O)Cn2c(-c3ccc(F)cc3)[n+](C)c3ccccc32)C1 (centres undefined)	.	-	89	-	-	81	93	Full FLuc ctr=57
CC(=O)CC1OC(=O)C(Br)=C1NCc1ccccc1 (centres undefined)	-	-	67	-	-	-	48	Full FLuc ctr=-
COc1cc2nc(SCc3c(C)noc3C)n(CCC3=CCCCC3)c(=O)c2cc1OC	-	-	87	-	-	-	52	Full FLuc ctr=50
CCN(CC)CCOc1ccc(/C(=C(\Cl)c2ccccc2)c2ccccc2)cc1	-	-	69.1	.	-	-	-
Cc1cccc(C(C)C)c1NC(=O)CN1C(=O)NC2(CCc3ccccc32)C1=O (centres undefined)	-	-	-	.	-	-	.
COc1ccc(/C=N/NC(=O)c2ccc(N3CCCC3=O)cc2)cc1	-	-	-	-	-	-	.
CCCN1CCN(C(=S)Nc2ccc3nc(N4CCN(CC)CC4)cc(C)c3c2)CC1	-	-	50	-	-	-	43	Full FLuc ctr=46
CCCOCc1ccc(O)c2ncccc12	-	-	74.8	-	-	-	55.5	Full FLuc ctr=-
COc1cccc(-n2sc3c(c2=S)-c2cc(OC)ccc2NC3(C)C)c1	-	-	51	-	-	-	-	Full FLuc ctr=76
COC(=O)C1=C(C(=O)OC)[C@@H]2N(C)c3ccc(OC)cc3[C@@]23C[C@@H](C(=O)OC)N(C(=O)c2ccc(Br)cc2)C3=N1	-	-	69	.	-	-	-
NC(=O)C(C(=O)/C=C/c1ccc(Cl)cc1)=C1SCCS1	-	-	91.9	-	-	-	82.2	Full FLuc ctr=49.0
CC(=O)Nc1ccc2nc(CN3CCN(CC=C(C)C)C(CCO)C3)ccc2c1 (centres undefined)	-	-	-	-	-	-	.
COc1ccc(NC(=O)Cn2nnc(C(=O)NCc3ccc4c(c3)OCO4)c2N)cc1	-	-	-	-	-	-	.
CSc1cccc(NC(=S)N(CCCN2CCCC2)Cc2cccs2)c1	-	-	-	-	-	-	.
COc1ccc(CC(=O)NNC(=O)c2cnccn2)cc1	-	-	-	-	-	-	.
O=C1NC[C@H](CC2CCCCC2)N(CCc2cccc(F)c2)C1=O	-	-	-	.	-	-	.
O=C(N/N=C/c1ccc(O)cc1)Nc1cccc2nsnc12	-	-	70.5	-	-	-	66.2	Full FLuc ctr=62.0
COc1ccc2cc3c(N)nn(C(=O)c4ccc(F)cc4)c3nc2c1	-	-	82	-	-	-	89	Full FLuc ctr=47

Assay outcomes from PubChem BioAssay.
